The results in this text go back to the supplement of paper PMC12645437, “Orthogonal IMiD-Degron Pairs Induce Selective Protein Degradation in Cells” (ACS Chemical Biology, 2025).

The full ranking holds about 8,300 sequences; the median of “log2 fold change of degron read counts, EGFP-low vs EGFP+ sorted cells (limma voom), compound-induced degradation” is about -1.1, and the highest 2% start at about 3.2. What follows is part of a selection rich in the highest values, with near analogues and random picks from the rest.

The assay deals with T1, CRBN, Q96SW2.
T1 chain: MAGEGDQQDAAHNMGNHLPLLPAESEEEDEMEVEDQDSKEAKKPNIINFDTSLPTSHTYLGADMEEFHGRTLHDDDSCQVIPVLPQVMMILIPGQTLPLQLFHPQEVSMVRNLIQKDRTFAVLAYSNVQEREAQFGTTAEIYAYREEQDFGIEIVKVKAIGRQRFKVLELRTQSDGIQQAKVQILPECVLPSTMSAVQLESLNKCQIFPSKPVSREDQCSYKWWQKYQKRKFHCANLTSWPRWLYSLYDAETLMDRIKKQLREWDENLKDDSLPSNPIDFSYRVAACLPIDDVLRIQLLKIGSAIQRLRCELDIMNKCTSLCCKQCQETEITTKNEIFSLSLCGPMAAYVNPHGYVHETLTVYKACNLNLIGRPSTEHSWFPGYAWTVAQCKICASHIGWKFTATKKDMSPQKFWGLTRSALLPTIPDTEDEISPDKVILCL
The assay is described as follows: log2 fold change of degron read counts, EGFP-low vs EGFP+ sorted cells (limma voom), compound-induced degradation; higher = more compound-induced degradation of the degron-EGFP fusion; degrons are variants of IKZF1/3 zinc finger 2; compound dose not given here. Conditions: Jurkat, 18 h.

The mark [1] stands for this setting: compound: compound 19 (5-tert-butyl-thalidomide).
The mark [2] stands for this setting: compound: compound 22 (5-morpholino-thalidomide).
The mark [3] stands for this setting: compound: compound 33 (diphenyl IMiD analogue).
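Also: pooled lentiviral library of zinc finger degron-EGFP fusions in mCherry-positive Jurkat cells, FACS-sorted after compound exposure, with degron abundance counted by next-generation sequencing.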

B1: 46F_47F_49N_50V_52G_53A_54Y_55F_67L_, Q9UKT9 (peptide)
chain: FFCNVCGAYFTQKGNLLRHIKL
B1: the “log2 fold change of degron read counts” value reads like this: under setting [1], -0.163; under setting [2], 0.227; under setting [3], 0.144; (compound: thalidomide) -1.05.

B2: 46F_47M_49E_50I_52G_53R_54N_55F_67L_, Q9UKT9 (peptide)
chain: FMCEICGRNFTQKGNLLRHIKL
As for B2, the “log2 fold change of degron read counts” value under setting [1] was -2.42, the “log2 fold change of degron read counts” value under setting [2] is -2.71, the “log2 fold change of degron read counts” value under setting [3] was -0.582 and the “log2 fold change of degron read counts” value (compound: thalidomide) is -1.02.

B3: 46F_47F_49S_50V_52G_53H_54W_55F_67L_, Q9UKT9 (peptide)
chain: FFCSVCGHWFTQKGNLLRHIKL
B3: the “log2 fold change of degron read counts” value was -1.15 under setting [1], -1.58 under setting [2], -1.38 under setting [3] and -1.26 (compound: thalidomide).

B4: 46F_47T_49P_50I_52G_53H_54L_55F_67L_, Q9UKT9 (peptide)
chain: FTCPICGHLFTQKGNLLRHIKL
For B4, the “log2 fold change of degron read counts” value by setting is: under setting [1], -2.23; under setting [2], -2.6; under setting [3], -1.44; (compound: thalidomide) -1.57.

B5: 46F_47M_49P_50V_52G_53A_54R_55F_67L_, Q9UKT9 (peptide)
chain: FMCPVCGARFTQKGNLLRHIKL
Take B5: the “log2 fold change of degron read counts” value is -0.509 under setting [1], 0.0794 under setting [2], 1.25 under setting [3] and 0.719 (compound: thalidomide).

B6: 46F_47Q_49P_50V_52G_53A_54R_55F_67L_, Q9UKT9 (peptide)
chain: FQCPVCGARFTQKGNLLRHIKL
For the sequence B6, the “log2 fold change of degron read counts” value was -0.395 under setting [1], 2.27 under setting [2], 1.08 under setting [3] and 3.63 (compound: thalidomide).

B7: 46F_47D_49P_50V_52G_53A_54R_55F_67L_, Q9UKT9 (peptide)
chain: FDCPVCGARFTQKGNLLRHIKL
For the sequence B7, the “log2 fold change of degron read counts” value turned out to be 3.12 under setting [1], 1.66 under setting [2], 1.4 under setting [3] and 2.71 (compound: thalidomide).

B8: 46F_47A_49P_50V_52G_53A_54R_55F_67L_, Q9UKT9 (peptide)
chain: FACPVCGARFTQKGNLLRHIKL
With B8, the “log2 fold change of degron read counts” value was 3.49 under setting [1], 2.28 under setting [2], -0.0911 under setting [3] and 1.06 (compound: thalidomide).

B9: 46F_47F_49P_50V_52G_53A_54R_55F_67L_, Q9UKT9 (peptide)
chain: FFCPVCGARFTQKGNLLRHIKL
Regarding B9, the “log2 fold change of degron read counts” value by setting is: under setting [1], 3.35; under setting [2], 3.29; under setting [3], 1.72; (compound: thalidomide) 1.35.

B10: 46F_47H_49P_50V_52G_53A_54R_55F_67L_, Q9UKT9 (peptide)
chain: FHCPVCGARFTQKGNLLRHIKL
Take B10: the “log2 fold change of degron read counts” value is, setting by setting: under setting [1], 1.99; under setting [2], 2.23; under setting [3], 0.971; (compound: thalidomide) 0.937.

B11: 46F_47V_49P_50V_52G_53A_54R_55F_67L_, Q9UKT9 (peptide)
chain: FVCPVCGARFTQKGNLLRHIKL
Consider B11, for which the “log2 fold change of degron read counts” value reads like this: under setting [1], 0.0453; under setting [2], 2.18; under setting [3], 0.744; (compound: thalidomide) 2.8.

B12: 46F_47E_49P_50V_52G_53A_54R_55F_67L_, Q9UKT9 (peptide)
chain: FECPVCGARFTQKGNLLRHIKL
B12: the “log2 fold change of degron read counts” value runs as follows: under setting [1], 0.67; under setting [2], -0.349; under setting [3], 1.42; (compound: thalidomide) 2.94.

B13: 46F_47C_49P_50V_52G_53A_54R_55F_67L_, Q9UKT9 (peptide)
chain: FCCPVCGARFTQKGNLLRHIKL
B13: the “log2 fold change of degron read counts” value was determined as 2.31 under setting [1], 2.41 under setting [2], 1.79 under setting [3] and 2.26 (compound: thalidomide).

B14: 46L_47S_49E_50I_52G_53F_54I_55C_67L_, Q9UKT9 (peptide)
chain: LSCEICGFICTQKGNLLRHIKL
In the case of B14, the “log2 fold change of degron read counts” value by setting is: under setting [1], 0.617; under setting [2], 0.753; under setting [3], 0.094; (compound: thalidomide) 0.23.

B15: 46L_47R_49N_50Q_52G_53F_54D_55C_67L_, Q9UKT9 (peptide)
chain: LRCNQCGFDCTQKGNLLRHIKL
Turning to B15, the “log2 fold change of degron read counts” value is, setting by setting: under setting [1], -2.4; under setting [2], -3.02; under setting [3], -2; (compound: thalidomide) -2.27.

B16: 46F_47I_49E_50I_52G_53A_54V_55F_67L_, Q9UKT9 (peptide)
chain: FICEICGAVFTQKGNLLRHIKL
Consider B16, for which the “log2 fold change of degron read counts” value under setting [1] was -0.571, the “log2 fold change of degron read counts” value under setting [2] worked out at 1.25, the “log2 fold change of degron read counts” value under setting [3] came out at 2.53 and the “log2 fold change of degron read counts” value (compound: thalidomide) worked out at 2.12.

B17: 46F_47E_49E_50Q_52G_53A_54I_55F_67L_, Q9UKT9 (peptide)
chain: FECEQCGAIFTQKGNLLRHIKL
Consider B17, for which the “log2 fold change of degron read counts” value was -2.86 under setting [1], -2.97 under setting [2], -1.26 under setting [3] and -0.499 (compound: thalidomide).

B18: 46L_47A_49E_50I_52G_53F_54E_55C_67L_, Q9UKT9 (peptide)
chain: LACEICGFECTQKGNLLRHIKL
Take B18: the “log2 fold change of degron read counts” value is 0.602 under setting [1], -0.739 under setting [2], -1.36 under setting [3] and -0.804 (compound: thalidomide).

B19: 46F_47I_49E_50I_52G_53R_54M_55F_67L_, Q9UKT9 (peptide)
chain: FICEICGRMFTQKGNLLRHIKL
Take B19: the “log2 fold change of degron read counts” value reads like this: under setting [1], -2.48; under setting [2], -1.85; under setting [3], -0.238; (compound: thalidomide) -0.738.

B20: 46F_47I_49P_50I_52G_53A_54T_55F_67L_, Q9UKT9 (peptide)
chain: FICPICGATFTQKGNLLRHIKL
Turning to B20, the “log2 fold change of degron read counts” value under setting [1] is -1.06, the “log2 fold change of degron read counts” value under setting [2] was 1.53, the “log2 fold change of degron read counts” value under setting [3] is 1.48 and the “log2 fold change of degron read counts” value (compound: thalidomide) amounted to 1.86.

B21: 46F_47F_49P_50I_52G_53A_54T_55F_67L_, Q9UKT9 (peptide)
chain: FFCPICGATFTQKGNLLRHIKL
Turning to B21, the “log2 fold change of degron read counts” value came to 2.81 under setting [1], 3.61 under setting [2], 1.65 under setting [3] and 1.35 (compound: thalidomide).

B22: 46F_47A_49P_50I_52G_53A_54T_55F_67L_, Q9UKT9 (peptide)
chain: FACPICGATFTQKGNLLRHIKL
For B22, the “log2 fold change of degron read counts” value came to 3.39 under setting [1], 1.82 under setting [2], 1.17 under setting [3] and 0.639 (compound: thalidomide).

B23: 46F_47G_49P_50I_52G_53A_54T_55F_67L_, Q9UKT9 (peptide)
chain: FGCPICGATFTQKGNLLRHIKL
As to B23, the “log2 fold change of degron read counts” value under setting [1] stood at 3.46, the “log2 fold change of degron read counts” value under setting [2] came to 2.4, the “log2 fold change of degron read counts” value under setting [3] turned out to be 2.17 and the “log2 fold change of degron read counts” value (compound: thalidomide) came out at 1.08.

B24: 46F_47C_49P_50I_52G_53A_54T_55F_67L_, Q9UKT9 (peptide)
chain: FCCPICGATFTQKGNLLRHIKL
Regarding B24, the “log2 fold change of degron read counts” value amounted to 1.51 under setting [1], 1.82 under setting [2], 2.36 under setting [3] and 2.09 (compound: thalidomide).

B25: 46F_47V_49P_50I_52G_53A_54T_55F_67L_, Q9UKT9 (peptide)
chain: FVCPICGATFTQKGNLLRHIKL
For the sequence B25, the “log2 fold change of degron read counts” value by setting is: under setting [1], -0.613; under setting [2], 1.74; under setting [3], 1.8; (compound: thalidomide) 2.23.

B26: 46F_47N_49P_50I_52G_53A_54T_55F_67L_, Q9UKT9 (peptide)
chain: FNCPICGATFTQKGNLLRHIKL
For B26, the “log2 fold change of degron read counts” value was 1.88 under setting [1], 0.692 under setting [2], 1.59 under setting [3] and 0.652 (compound: thalidomide).

B27: 46F_47Q_49P_50I_52G_53A_54T_55F_67L_, Q9UKT9 (peptide)
chain: FQCPICGATFTQKGNLLRHIKL
With B27, the “log2 fold change of degron read counts” value is, setting by setting: under setting [1], 0.717; under setting [2], 2.74; under setting [3], 2.33; (compound: thalidomide) 3.56.

B28: 46F_47M_49P_50I_52G_53A_54T_55F_67L_, Q9UKT9 (peptide)
chain: FMCPICGATFTQKGNLLRHIKL
On to B28, for which the “log2 fold change of degron read counts” value is -1.31 under setting [1], 0.0387 under setting [2], 2.08 under setting [3] and 1.34 (compound: thalidomide).

B29: 46F_47S_49P_50I_52G_53A_54T_55F_67L_, Q9UKT9 (peptide)
chain: FSCPICGATFTQKGNLLRHIKL
B29: the “log2 fold change of degron read counts” value was determined as 2.78 under setting [1], 2.14 under setting [2], 2.34 under setting [3] and 1.5 (compound: thalidomide).

B30: 46F_47R_49P_50I_52G_53A_54T_55F_67L_, Q9UKT9 (peptide)
chain: FRCPICGATFTQKGNLLRHIKL
As for B30, the “log2 fold change of degron read counts” value runs as follows: under setting [1], -0.752; under setting [2], -0.483; under setting [3], 1.07; (compound: thalidomide) 1.12.

B31: 46F_47K_49P_50I_52G_53A_54T_55F_67L_, Q9UKT9 (peptide)
chain: FKCPICGATFTQKGNLLRHIKL
Take B31: the “log2 fold change of degron read counts” value is, setting by setting: under setting [1], -1.47; under setting [2], -2.7; under setting [3], -2.3; (compound: thalidomide) -1.17.
